Reference: the supplement of paper PMC3334620
The full ranking holds about 33,000 sequences; the median of “E-score (-0.5 to 0.5)” is about -0.054, and the highest 2% start at about 0.39. The full list was thinned out, with the highest values kept by preference.

What follows are sequences tested against Ylr278c (UniProt Q05854) (assay: PBM E-score (8-mer binding enrichment) (E-score (-0.5 to 0.5)); higher = stronger / more preferred TF binding). Details: protein concentration: 200 nM; construct: GST-DNA-binding domain.
Chain of UniProt Q05854 (Q05854 whole entry, the tested form may be a part): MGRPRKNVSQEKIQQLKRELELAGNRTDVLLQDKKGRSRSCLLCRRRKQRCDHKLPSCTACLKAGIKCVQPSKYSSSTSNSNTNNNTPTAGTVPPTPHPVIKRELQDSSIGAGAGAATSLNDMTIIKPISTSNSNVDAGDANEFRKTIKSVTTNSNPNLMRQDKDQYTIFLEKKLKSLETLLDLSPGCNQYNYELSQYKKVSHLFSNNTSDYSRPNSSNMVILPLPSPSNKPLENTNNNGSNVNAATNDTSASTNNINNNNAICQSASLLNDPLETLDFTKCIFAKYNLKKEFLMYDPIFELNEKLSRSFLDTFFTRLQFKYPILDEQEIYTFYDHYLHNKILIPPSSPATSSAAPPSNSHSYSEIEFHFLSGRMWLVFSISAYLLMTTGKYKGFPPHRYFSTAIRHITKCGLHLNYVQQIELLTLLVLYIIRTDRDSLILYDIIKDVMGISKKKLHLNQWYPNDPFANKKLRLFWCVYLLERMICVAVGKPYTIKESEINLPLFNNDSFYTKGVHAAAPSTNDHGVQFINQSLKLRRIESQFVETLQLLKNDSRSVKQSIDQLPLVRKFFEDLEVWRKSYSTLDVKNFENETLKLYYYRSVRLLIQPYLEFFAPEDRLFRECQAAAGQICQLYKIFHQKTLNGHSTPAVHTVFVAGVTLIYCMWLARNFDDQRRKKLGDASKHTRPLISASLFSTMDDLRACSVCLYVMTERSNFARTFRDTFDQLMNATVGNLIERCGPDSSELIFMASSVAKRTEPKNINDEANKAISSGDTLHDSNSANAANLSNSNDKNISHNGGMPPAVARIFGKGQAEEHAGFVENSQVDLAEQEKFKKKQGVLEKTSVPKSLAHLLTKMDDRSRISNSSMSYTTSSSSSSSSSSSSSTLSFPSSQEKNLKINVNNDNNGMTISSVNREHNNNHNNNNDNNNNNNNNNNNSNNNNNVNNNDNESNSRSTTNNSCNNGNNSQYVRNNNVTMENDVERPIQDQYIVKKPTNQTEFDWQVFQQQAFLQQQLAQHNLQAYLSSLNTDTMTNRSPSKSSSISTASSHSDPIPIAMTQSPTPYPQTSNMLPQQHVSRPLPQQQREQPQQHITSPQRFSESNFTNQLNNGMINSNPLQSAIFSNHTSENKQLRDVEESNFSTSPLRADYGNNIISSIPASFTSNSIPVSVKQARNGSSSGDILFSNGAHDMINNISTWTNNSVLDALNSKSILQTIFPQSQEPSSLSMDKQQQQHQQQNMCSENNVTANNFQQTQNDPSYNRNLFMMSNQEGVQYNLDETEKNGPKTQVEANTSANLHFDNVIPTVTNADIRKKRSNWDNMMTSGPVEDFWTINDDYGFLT
Experimental: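 Universal 'all 10-mer' protein binding microarrays (Agilent AMADID 015681) probed with GST-tagged S. cerevisiae TFs (full-length or DBD) made by in vitro transcription/translation (PURExpress), about 100-200 nM. Bound TF was detected with fluorescent anti-GST. Each ungapped 8-mer (which stands for itself and its reverse complement) is scored by the PBM enrichment score (E-score), a modified Wilcoxon-Mann-Whitney statistic from -0.5 to +0.5, computed with the Universal PBM Analysis Suite. Scale: above 0.35 generally sequence-specific binding.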

| Sequence | PBM E-score |
| --- | --- |
| ATCGCTTG | -0.321 |
| CCCGGGCG | 0.291 |
| AGTCCAAG | -0.236 |
| ACTGGAGC | -0.117 |
| CAAGTCCG | 0.455 |
| CCCTCCAA | -0.119 |
| ATGAATTA | -0.228 |
| GGGAGCGA | -0.116 |
| CGTCGGTC | 0.215 |
| CCCGGCAA | 0.303 |
| CAATCCGG | 0.393 |
| GGGCGGAA | 0.364 |
| CGGACTCC | 0.423 |
| AGGCGTAT | -0.308 |
| AAGCTCCG | 0.477 |
| AATCCGCA | 0.316 |
| TCGGTCAA | 0.0369 |
| CCGGAGGA | 0.465 |
| GGGGCGGA | 0.412 |
| CGGAGTTC | 0.494 |
| AGCCGTAT | -0.0908 |
| AACTTCCA | 0.0686 |
| CATTTCCC | 0.161 |
| CATGCTCA | -0.115 |
| AGGAATAC | -0.0793 |

| Sequence | PBM E-score |
| --- | --- |
| ACCCCGGG | 0.404 |
| CATGCCGG | 0.368 |
| TGGGAGAA | -0.208 |
| GGACGGAA | 0.337 |
| ATTCGGCC | 0.284 |
| AAGGAGAC | -0.214 |
| GGGAGTCA | -0.00639 |
| CAGTCTCA | -0.126 |
| AACCCGGG | 0.319 |
| CCGGCGGC | 0.407 |
| GTTCTTCA | -0.192 |
| GGGCGGAC | 0.399 |
| CGACTGAC | -0.171 |
| ACCGGAGA | 0.475 |
| CAAATCCG | 0.381 |
| CCCAGAGA | -0.233 |
| GTTTCGAA | -0.0713 |
| CTCACCTC | -0.0994 |
| CTCGGCGA | 0.354 |
| ACCCGGCA | 0.174 |
| CACTCCCG | 0.193 |
| AAGCCGGC | 0.372 |
| GGTTGGCA | -0.173 |
| GACAAGCC | -0.0446 |
| CCGGGGAA | 0.399 |

| Sequence | PBM E-score |
| --- | --- |
| ACGCCGGC | 0.421 |
| AAGCCCGA | 0.27 |
| AACGGATA | 0.292 |
| GGGAACTA | 0.11 |
| TATCCGCA | 0.271 |
| AGGGGATG | -0.112 |
| GAGGCTAA | 0.0333 |
| AATCTTGA | -0.172 |
| CACCGCGC | 0.201 |
| ACCGGCCA | 0.169 |
| AAGTCCAG | -0.0689 |
| GCCGATGA | 0.298 |
| GCGGATTA | 0.261 |
| GCCTCCGA | 0.398 |
| GCACTAGA | -0.16 |
| ATCCTGGA | -0.101 |
| CACCGGGC | 0.304 |
| ATTCCGAG | 0.445 |
| AGTATCAC | -0.0655 |
| TGCGGAAA | 0.334 |
| ATGTCCCC | 0.042 |
| CCGGAATA | 0.434 |
| CCGCCGCC | 0.304 |
| ACACTAAC | 0.0293 |
| CAGGATTC | -0.11 |

| Sequence | PBM E-score |
| --- | --- |
| CCAACAAA | -0.142 |
| CGGAACTA | 0.422 |
| ATGTCGGG | 0.222 |
| GCTCGGGA | 0.174 |
| GTGGTATA | -0.188 |
| CCCCGACC | 0.28 |
| CGTCAGAA | -0.25 |
| CCGCCGTA | 0.354 |
| ATCTGAAA | -0.039 |
| GCAGGTCA | -0.134 |
| GAATGCGC | 0.182 |
| GAGCCGCA | 0.0873 |
| AACTCGGA | 0.392 |
| ACGGACGA | 0.177 |
| ACCCAAGT | -0.215 |
| GAATCCGC | 0.259 |
| AGAGCTGC | -0.0659 |
| CCCAGTCC | -0.0128 |
| CGCCTCCG | 0.398 |
| GCGGATCC | 0.271 |
| CCGATCCG | 0.424 |
| CGGAACAA | 0.427 |
| CGGGGATA | 0.349 |
| CGGAATAG | 0.391 |
| CGGATTAA | 0.39 |

| Sequence | PBM E-score |
| --- | --- |
| AAACTCTG | -0.126 |
| CCGCCGGA | 0.462 |
| TATTGAAA | 0.0175 |
| CGCCTCGC | 0.0203 |
| GTCACGGA | 0.401 |
| CCGCACAC | 0.0213 |
| ATACTGCC | 0.013 |
| CCGCCTCC | 0.283 |
| CCGCTCCA | 0.064 |
| CACAGATC | -0.0312 |
| AGCATAGG | -0.11 |
| CAGAGAGC | -0.184 |
| ACATATCA | -0.0989 |
| CTCCCGGA | 0.398 |
| GCGGAACC | 0.254 |
| GGATCGCA | -0.0558 |
| GTACTTTA | -0.191 |
| AGGGGTGC | -0.114 |
| CCTGACTA | -0.0923 |
| CAGAGTAG | -0.16 |
| CGCCGGGA | 0.412 |
| GACTGGGA | 0.0171 |
| ACGGGACC | 0.0315 |
| GTTCGCAA | -0.0313 |
| ACTCCTGC | 0.165 |

| Sequence | PBM E-score |
| --- | --- |
| GCCTCCGC | 0.361 |
| ACCGGCGA | 0.379 |
| AGACTAAT | -0.0793 |
| GCGCGGAC | 0.294 |
| GTGACGTA | -0.142 |
| CGTGGCCC | -0.0746 |
| CCGACGGA | 0.425 |
| CGGAGGTC | 0.443 |
| CCCCTAAC | -0.141 |
| CCCGGCGA | 0.326 |
| AAATGGTT | -0.0331 |
| AAAAGATC | -0.0655 |
| GGCCTTAA | -0.0388 |
| ATCCGATA | 0.399 |
| CGCCGATC | 0.377 |
| GGAGAGTA | 0.243 |
| AAGTCCTC | 0.122 |
| AATCCACG | 0.0023 |
| CCGGGACC | 0.408 |
| CAGGCGGA | 0.327 |
| CGAACTCG | 0.0307 |
| AGGGAGAT | -0.207 |
| CAGATAAC | 0.123 |
| CGAGCTTC | 0.028 |
| AACGCCGT | 0.272 |

| Sequence | PBM E-score |
| --- | --- |
| CTCCGCCA | 0.391 |
| ATTTTGGA | 0.168 |
| CGGACATA | 0.454 |
| GGGGGCCA | -0.0264 |
| CGGATTCA | 0.161 |
| ACACACTA | -0.13 |
| AGGACATC | 0.0899 |
| AGGAGCCG | -0.0181 |
| CCGGGAAA | 0.354 |
| TGGACGAA | -0.116 |
| AACGGTCT | -0.0855 |
| CTCGGTGC | 0.0178 |
| GCGGCCGA | 0.188 |
| CCTATCCG | 0.114 |
| ACCCAGTC | -0.0927 |
| AACGGAGG | 0.3 |
| ACGATCGG | 0.334 |
| AGGAGCGC | -0.0703 |
| CCGCTTTC | 0.211 |
| CTATAAAG | 0.0306 |
| ACTCCGAT | 0.484 |
| CAGGAGTA | -0.0482 |
| CATCTAAC | -0.0951 |
| GAATCGGA | 0.409 |
